# Assay results published in PubChem BioAssay (EPA / NIEHS).
# Records with an inconclusive call do not appear. Activity calls are given as the source filed them. The calls were made as follows, unless noted: active = hit-call score of the fitted dose curve at least 0.9, where 1 is the maximum; inconclusive = response in the unintended direction; inactive = score below 0.9.
# How the values were obtained:
# [1] = biological target: Steroid hormone receptor ERR1 (Homo sapiens) (UniProt P11474); test: ATG_ERRa_TRANS: Attagene TRANS-FACTORIAL HepG2 Assay for human Estrogen-Related Receptor alpha (ERRa) (AID 2282971); conditions: HepG2 Attagene TRANS reporter, ERRa transactivation
# Procedure, shortened: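 Signal gain relative to DMSO for an ERRa-Gal4 chimeric receptor, read as reporter mRNA by RT-PCR/capillary electrophoresis. Human HepG2 liver cells, transient multiplex reporter transfection, 24 h chemical exposure.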
# [2] = biological target: Bile acid receptor (Homo sapiens) (UniProt Q96RI1); test: ATG_FXR_TRANS: Attagene TRANS-FACTORIAL HepG2 Assay for Farnesoid X Receptor (FXR) (AID 2282979); conditions: HepG2 Attagene TRANS FXR-GAL4 reporter transcription;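 also: hits raise reporter mRNA above DMSO so AC50 marks FXR activation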
# Bile acid receptor (Homo sapiens), sequence (Q96RI1 whole entry, looked up, the tested form may be a part): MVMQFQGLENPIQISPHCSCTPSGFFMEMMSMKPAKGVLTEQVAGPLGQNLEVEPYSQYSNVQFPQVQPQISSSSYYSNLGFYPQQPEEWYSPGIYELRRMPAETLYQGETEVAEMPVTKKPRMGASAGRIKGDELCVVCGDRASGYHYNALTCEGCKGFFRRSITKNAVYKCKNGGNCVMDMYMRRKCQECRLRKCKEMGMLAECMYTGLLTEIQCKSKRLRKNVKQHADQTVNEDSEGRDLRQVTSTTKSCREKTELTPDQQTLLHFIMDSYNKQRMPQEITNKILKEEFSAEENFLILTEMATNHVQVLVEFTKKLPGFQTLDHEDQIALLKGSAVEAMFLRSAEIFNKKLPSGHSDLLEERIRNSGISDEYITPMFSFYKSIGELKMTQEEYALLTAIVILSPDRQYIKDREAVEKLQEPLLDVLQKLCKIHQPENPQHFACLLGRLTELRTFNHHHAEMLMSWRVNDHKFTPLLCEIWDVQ
# Procedure, shortened: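 After 24 h chemical treatment of transfected HepG2 cells, GAL4-UAS reporter transcripts driven by an exogenous FXR-GAL4 fusion were measured by RT-PCR and capillary electrophoresis. Increases over DMSO were fitted.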
# [3] = ATG_ERE_CIS: Attagene CIS-FACTORIAL HepG2 Assay for Estrogen Response Element (ERE) (AID 2282940; active = hit-call score of the fitted dose curve at least 0.9, where 1 is the maximum; inactive = score below 0.9); conditions: HepG2 ERE cis-reporter, Attagene RNA transcript; actives raise or lower the signal
# Procedure, shortened: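 After 24 h compound treatment, RNA from transfected HepG2 cells was reverse-transcribed, reporter cDNA PCR-amplified, FAM-labelled, HpaI-cut and resolved by capillary electrophoresis. ERE-driven cis reporter transcripts reflect endogenous factors; gain or loss scored against DMSO.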
# [4] = biological target: Estrogen receptor (Homo sapiens) (UniProt P03372); test: ATG_ERa_TRANS: Attagene TRANS-FACTORIAL HepG2 Assay for human Estrogen Receptor alpha (ERa) (AID 2282970); conditions: HepG2 Attagene TRANS ERa GAL4 reporter, mRNA
# Estrogen receptor (Homo sapiens), sequence (P03372 whole entry, looked up, the tested form may be a part): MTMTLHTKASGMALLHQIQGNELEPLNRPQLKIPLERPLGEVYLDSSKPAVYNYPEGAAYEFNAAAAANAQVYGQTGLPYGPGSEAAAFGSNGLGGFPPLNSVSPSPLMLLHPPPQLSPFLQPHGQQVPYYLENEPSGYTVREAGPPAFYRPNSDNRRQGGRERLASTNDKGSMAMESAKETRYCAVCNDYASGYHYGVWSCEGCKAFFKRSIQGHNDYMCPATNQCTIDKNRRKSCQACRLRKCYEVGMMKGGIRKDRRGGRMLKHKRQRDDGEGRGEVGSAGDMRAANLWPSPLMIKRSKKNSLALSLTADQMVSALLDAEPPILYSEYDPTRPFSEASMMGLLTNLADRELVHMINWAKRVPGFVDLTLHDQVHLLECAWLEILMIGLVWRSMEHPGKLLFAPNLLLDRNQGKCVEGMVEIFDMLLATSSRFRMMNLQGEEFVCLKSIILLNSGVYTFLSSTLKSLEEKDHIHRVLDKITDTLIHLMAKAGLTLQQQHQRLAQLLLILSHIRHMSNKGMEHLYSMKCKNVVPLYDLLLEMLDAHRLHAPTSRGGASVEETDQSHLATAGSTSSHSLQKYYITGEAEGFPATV
# Procedure, shortened: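 Multiplexed cell-based reporter format in HepG2: chimeric ERa-Gal4 protein drives GAL4-UAS reporter transcription. Fluorescent reporter mRNA quantified by capillary electrophoresis 24 hours after dosing; endpoint fitted as signal gain against DMSO.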
# [5] = biological target: Estrogen-related receptor gamma (Homo sapiens) (UniProt P62508); test: ATG_ERRg_TRANS: Attagene TRANS-FACTORIAL HepG2 Assay for human Estrogen-Related Receptor gamma (ERRg) (AID 2282977); conditions: HepG2 Attagene TRANS reporter, ERRg transactivation;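 also: hits increase reporter signal over DMSO so potencies reflect activators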
# Estrogen-related receptor gamma (Homo sapiens), sequence (P62508 whole entry, looked up, the tested form may be a part): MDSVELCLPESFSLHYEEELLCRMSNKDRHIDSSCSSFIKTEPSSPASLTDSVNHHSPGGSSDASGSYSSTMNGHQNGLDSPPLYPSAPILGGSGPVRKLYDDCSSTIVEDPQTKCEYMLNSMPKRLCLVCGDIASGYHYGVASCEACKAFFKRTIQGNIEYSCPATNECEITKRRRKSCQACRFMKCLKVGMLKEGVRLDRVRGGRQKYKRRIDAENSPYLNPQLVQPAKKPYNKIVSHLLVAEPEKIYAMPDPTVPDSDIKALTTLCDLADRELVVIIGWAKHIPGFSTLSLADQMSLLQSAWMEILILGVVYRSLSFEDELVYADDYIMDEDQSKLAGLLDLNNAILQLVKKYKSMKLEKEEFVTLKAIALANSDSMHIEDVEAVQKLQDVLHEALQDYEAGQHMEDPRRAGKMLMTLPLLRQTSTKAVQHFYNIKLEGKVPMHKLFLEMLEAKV
# Procedure, shortened: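 HepG2 cells transiently transfected with multiplexed GAL4-UAS reporter units and chimeric NR-Gal4 constructs were exposed to test chemicals for 24 h. Reporter mRNA was measured by RT-PCR, 6-FAM primer extension, HpaI digestion and capillary electrophoresis; gain-of-signal versus DMSO.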
# [6] = biological target: human Retinoic Acid Receptor beta (RARb), RARB (gene 5915) (UniProt P10826); test: ATG_RARb_TRANS: Attagene TRANS-FACTORIAL HepG2 Assay for human Retinoic Acid Receptor beta (AID 2283004)
# human Retinoic Acid Receptor beta (RARb), RARB (gene 5915), sequence (P10826 whole entry, looked up, the tested form may be a part): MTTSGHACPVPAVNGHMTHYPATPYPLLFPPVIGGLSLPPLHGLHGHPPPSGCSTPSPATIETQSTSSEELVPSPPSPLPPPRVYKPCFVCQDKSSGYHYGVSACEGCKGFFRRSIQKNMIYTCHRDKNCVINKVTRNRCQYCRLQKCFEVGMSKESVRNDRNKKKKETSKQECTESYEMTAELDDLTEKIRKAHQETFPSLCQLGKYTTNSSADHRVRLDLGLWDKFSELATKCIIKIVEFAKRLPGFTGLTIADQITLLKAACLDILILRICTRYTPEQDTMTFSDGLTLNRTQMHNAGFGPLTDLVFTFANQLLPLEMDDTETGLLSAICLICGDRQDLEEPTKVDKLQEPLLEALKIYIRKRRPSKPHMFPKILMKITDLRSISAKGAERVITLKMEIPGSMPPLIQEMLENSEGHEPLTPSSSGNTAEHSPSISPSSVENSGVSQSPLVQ
# Procedure, shortened: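 Fluorescent capillary-electrophoresis detection of GAL4-UAS reporter mRNA defines the endpoint, with induction over DMSO-treated wells scored as activity. Transiently transfected human hepatoma HepG2 cells expressing exogenous NR–Gal4 proteins are exposed to test chemicals for 24 h.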
# [7] = biological target: Retinoic acid receptor alpha (Homo sapiens) (UniProt P10276); test: ATG_RARa_TRANS: Attagene TRANS-FACTORIAL HepG2 Assay for human Retinoic Acid Receptor alpha (RARa) (AID 2283005)
# Retinoic acid receptor alpha (Homo sapiens), sequence (P10276 whole entry, looked up, the tested form may be a part): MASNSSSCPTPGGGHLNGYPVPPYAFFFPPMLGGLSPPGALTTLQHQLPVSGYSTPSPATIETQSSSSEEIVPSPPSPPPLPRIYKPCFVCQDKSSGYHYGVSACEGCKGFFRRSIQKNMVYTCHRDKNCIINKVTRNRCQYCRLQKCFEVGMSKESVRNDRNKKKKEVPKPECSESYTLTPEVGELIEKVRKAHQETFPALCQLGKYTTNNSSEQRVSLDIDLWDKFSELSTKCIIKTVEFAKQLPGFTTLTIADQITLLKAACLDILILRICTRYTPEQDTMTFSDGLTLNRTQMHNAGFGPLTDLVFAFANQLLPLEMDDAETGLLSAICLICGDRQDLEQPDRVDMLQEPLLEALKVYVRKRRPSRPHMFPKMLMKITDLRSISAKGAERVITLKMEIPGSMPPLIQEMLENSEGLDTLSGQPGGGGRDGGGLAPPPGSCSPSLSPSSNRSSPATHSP
# Procedure, shortened: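 HepG2 cells transiently transfected with multiple reporter units expressing chimeric RARα-GAL4 fusion, with GAL4-UAS-driven reporters. After 24 h compound exposure, reporter mRNA induction quantified by RT-PCR and capillary electrophoresis with fluorescent labeling; gain-of-signal fitted relative to DMSO control.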
# [8] = biological target: human Retinoic Acid Receptor gamma (RARg), RARG (gene 5916) (UniProt P13631); test: ATG_RARg_TRANS: Attagene TRANS-FACTORIAL HepG2 Assay for human Retinoic Acid Receptor gamma (RARg) (AID 2283009)
# human Retinoic Acid Receptor gamma (RARg), RARG (gene 5916), sequence (P13631 whole entry, looked up, the tested form may be a part): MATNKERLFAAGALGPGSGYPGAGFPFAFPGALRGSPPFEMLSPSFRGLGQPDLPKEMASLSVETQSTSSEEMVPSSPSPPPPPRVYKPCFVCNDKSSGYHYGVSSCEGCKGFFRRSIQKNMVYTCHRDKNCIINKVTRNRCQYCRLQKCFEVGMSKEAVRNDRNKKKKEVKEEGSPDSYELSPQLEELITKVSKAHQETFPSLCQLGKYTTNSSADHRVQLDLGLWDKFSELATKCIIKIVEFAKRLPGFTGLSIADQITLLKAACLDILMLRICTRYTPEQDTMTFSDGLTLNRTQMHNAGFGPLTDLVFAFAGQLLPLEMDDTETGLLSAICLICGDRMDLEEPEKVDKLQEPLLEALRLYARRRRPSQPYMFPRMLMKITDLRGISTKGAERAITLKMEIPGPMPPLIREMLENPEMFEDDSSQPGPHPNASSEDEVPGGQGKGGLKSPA
# Procedure, shortened: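 HepG2 cells transiently transfected with multiplexed reporter units expressing chimeric RARg-GAL4 and GAL4-UAS-driven reporters; 24 h compound exposure. Reporter mRNA quantified by RT-PCR with fluorescent labelling and capillary electrophoresis; gain-of-signal fitted relative to DMSO baseline.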
# [9] = ATG_M_19_TRANS: Attagene TRANS-FACTORIAL HepG2 Assay for M19 Transcription Factor (Internal Marker) (AID 2282974); conditions: HepG2 Attagene TRANS-FACTORIAL M19 internal marker reporter
# Procedure, shortened: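 24 h chemical exposure of transiently transfected HepG2 (MRTU library). RNA → oligo(dT) RT → PCR → 6-FAM labelling → HpaI cut → CE fluorescence. Positive-direction fit vs DMSO baseline; background internal-marker readout.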
# [10] = biological target: Retinoic acid receptor RXR-alpha (Homo sapiens) (UniProt P19793); test: OT_NURR1_NURR1RXRa_1440: Odyssey Thera (OT) 24-hour HEK293T Protein Complementation Assay for Nurr1/retinoid X receptor (RXR) (AID 2283386)
# Retinoic acid receptor RXR-alpha (Homo sapiens), sequence (P19793 whole entry, looked up, the tested form may be a part): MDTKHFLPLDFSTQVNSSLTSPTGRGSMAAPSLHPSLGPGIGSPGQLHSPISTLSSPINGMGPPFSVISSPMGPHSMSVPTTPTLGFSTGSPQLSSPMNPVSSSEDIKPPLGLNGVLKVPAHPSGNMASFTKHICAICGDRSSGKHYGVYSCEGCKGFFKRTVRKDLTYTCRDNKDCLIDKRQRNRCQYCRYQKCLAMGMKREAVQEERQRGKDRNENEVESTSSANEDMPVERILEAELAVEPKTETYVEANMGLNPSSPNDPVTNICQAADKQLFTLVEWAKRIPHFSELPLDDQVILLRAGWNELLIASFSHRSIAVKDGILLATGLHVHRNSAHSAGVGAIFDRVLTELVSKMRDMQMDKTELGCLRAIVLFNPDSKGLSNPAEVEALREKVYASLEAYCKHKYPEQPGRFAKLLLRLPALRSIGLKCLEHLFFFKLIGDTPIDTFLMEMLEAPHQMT
# Procedure, shortened: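 HEK293T cells were dosed with compound and read 24 h later by fluorescence intensity in a protein-fragment complementation format, where Nurr1–RXRα interaction reconstitutes a split reporter. Activity was fitted as gain of signal relative to DMSO baseline.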
# [11] = ACEA_AR_agonist_AUC_viability: ACEA Biosciences xCELLigence Real-Time Cell Analysis on Androgen Receptor Agonism for Viability (AID 2283775)
# Procedure, shortened: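 Read-out is area under the impedance curve at 80 h post-dose in 22Rv1 cells, with DMSO as baseline and signal loss taken as reduced viability. Compounds ran in duplicate from 100 uM final.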
# [12] = biological target: human Peroxisome Proliferator-activated Receptor delta (PPARd), PPARD (gene 5467) (UniProt Q03181); test: ATG_PPARd_TRANS: Attagene TRANS-FACTORIAL HepG2 Assay for human Peroxisome Proliferator-activated Receptor delta (PPARd) (AID 2283002)
# human Peroxisome Proliferator-activated Receptor delta (PPARd), PPARD (gene 5467), sequence (Q03181 whole entry, looked up, the tested form may be a part): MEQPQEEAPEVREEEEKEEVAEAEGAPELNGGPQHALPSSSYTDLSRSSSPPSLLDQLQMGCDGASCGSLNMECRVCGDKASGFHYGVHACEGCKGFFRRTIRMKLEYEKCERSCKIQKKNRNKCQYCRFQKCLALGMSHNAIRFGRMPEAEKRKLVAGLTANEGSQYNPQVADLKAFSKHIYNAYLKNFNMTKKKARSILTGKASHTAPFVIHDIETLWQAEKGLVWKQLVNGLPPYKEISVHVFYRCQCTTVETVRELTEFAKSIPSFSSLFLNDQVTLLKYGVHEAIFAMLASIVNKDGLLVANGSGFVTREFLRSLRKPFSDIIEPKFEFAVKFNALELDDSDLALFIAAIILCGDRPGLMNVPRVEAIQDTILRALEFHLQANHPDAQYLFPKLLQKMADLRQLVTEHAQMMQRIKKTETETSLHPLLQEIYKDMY
# Procedure, shortened: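 Multiplexed trans-activation format: HepG2 liver cells expressing exogenous NR-Gal4 chimeras and GAL4-UAS reporters were exposed for 24 h. Reporter mRNA was detected by RT-PCR with capillary electrophoresis fluorescence; activity fitted as gain of signal relative to DMSO.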
# [13] = biological target: Estrogen receptor beta (Homo sapiens) (UniProt Q92731); test: OT_ER_ERbERb_0480: Odyssey Thera (OT) 8-hour HEK293T Protein-Complementation Assay for Estrogen Receptor-beta/-beta Homodimer (AID 2283357);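 also: active means signal gain over DMSO baseline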
# Estrogen receptor beta (Homo sapiens), sequence (Q92731 whole entry, looked up, the tested form may be a part): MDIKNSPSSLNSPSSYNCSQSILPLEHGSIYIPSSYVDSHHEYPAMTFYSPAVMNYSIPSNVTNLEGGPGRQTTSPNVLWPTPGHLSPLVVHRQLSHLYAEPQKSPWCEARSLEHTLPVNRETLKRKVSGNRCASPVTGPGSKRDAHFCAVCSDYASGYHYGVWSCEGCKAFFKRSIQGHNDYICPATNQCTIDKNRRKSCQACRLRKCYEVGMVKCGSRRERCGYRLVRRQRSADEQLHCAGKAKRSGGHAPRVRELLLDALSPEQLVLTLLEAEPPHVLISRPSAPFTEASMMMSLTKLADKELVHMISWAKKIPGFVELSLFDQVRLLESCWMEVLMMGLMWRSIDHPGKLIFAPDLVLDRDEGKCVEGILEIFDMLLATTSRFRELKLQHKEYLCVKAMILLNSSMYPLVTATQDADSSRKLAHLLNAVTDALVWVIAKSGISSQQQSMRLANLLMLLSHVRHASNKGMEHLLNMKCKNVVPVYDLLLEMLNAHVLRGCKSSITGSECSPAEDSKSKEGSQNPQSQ
# Procedure, shortened: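 Readout: increase in mean fluorescence intensity (nucleus for agonists; nucleus plus cytoplasm for antagonists) relative to DMSO, from a reporter-fragment complementation of human ER-beta LBD homodimer in HEK293T cells dosed 8 hours.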
# [14] = biological target: Estrogen receptor beta (Homo sapiens) (UniProt Q92731); test: OT_ER_ERbERb_1440: Odyssey Thera (OT) 24-hour HEK293T Protein-Complementation Assay for Estrogen Receptor-beta/-beta Homodimer (AID 2283380);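 also: fluorescence gain from ER beta LBD homodimer complementation read by laser scanning cytometry; scored as signal increase over DMSO baseline for both agonists and antagonists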
# Procedure, shortened: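 HEK293T cells stably expressing human ER-beta LBD (aa 310-547) PCA homodimer pair, dosed 24 h; formaldehyde-fixed, Draq5-stained. Readout: increase in nuclear (agonist) or nuclear plus cytoplasmic (antagonist) fluorescence intensity versus DMSO, gain-of-signal fitting.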
# [15] = ACEA_AR_antagonist_AUC_viability: ACEA Biosciences xCELLigence Real-Time Cell Analysis on Androgen Receptor Antagonism for Viability (AID 2283776);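 also: 22Rv1 human prostate cancer cells growing on impedance electrode plates; area under impedance growth curve at 80 h after dosing as viability; hits lower the growth signal relative to DMSO meaning cytotoxicity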
# Procedure, shortened: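 Impedance read-out (RT-CES): area under growth curve at 80 h post-dose, loss of signal scored vs DMSO baseline. 22Rv1 cells; 8-pt 1:4 series, top 100 uM final, ≤0.5% DMSO; biological duplicate.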
# [16] = biological target: Peroxisome proliferator-activated receptor gamma (Homo sapiens) (UniProt P37231); test: OT_PPARg_PPARgSRC1_0480: Odyssey Thera (OT) 8-hour Protein-Complementation Assay for Peroxisome Proliferator-activated Receptor Gamma / SRC-1 Co-activator (AID 2283387);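 also: nuclear to cytoplasmic split Venus YFP fluorescence ratio reporting PPARg SRC-1 interaction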
# Peroxisome proliferator-activated receptor gamma (Homo sapiens), sequence (P37231 whole entry, looked up, the tested form may be a part): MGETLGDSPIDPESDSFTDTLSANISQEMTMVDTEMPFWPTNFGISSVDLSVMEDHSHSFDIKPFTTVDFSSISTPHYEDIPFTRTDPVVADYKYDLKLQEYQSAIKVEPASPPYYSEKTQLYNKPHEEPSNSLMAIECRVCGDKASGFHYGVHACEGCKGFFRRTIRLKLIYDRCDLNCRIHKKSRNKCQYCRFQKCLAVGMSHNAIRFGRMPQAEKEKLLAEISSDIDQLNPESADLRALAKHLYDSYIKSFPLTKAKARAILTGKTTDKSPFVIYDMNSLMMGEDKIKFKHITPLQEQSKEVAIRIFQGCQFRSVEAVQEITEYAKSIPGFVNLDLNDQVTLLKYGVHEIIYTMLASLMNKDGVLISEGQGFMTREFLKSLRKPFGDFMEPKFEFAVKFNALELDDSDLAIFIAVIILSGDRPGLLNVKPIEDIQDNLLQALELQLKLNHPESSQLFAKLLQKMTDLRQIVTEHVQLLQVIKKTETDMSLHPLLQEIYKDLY
# Procedure, shortened: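 Protein-fragment complementation of split Venus YFP reports PPARg/SRC-1 interaction in HEK293T (transfected 48 h before treatment), exposed 8 h. Readout: N/C fluorescence ratio at 488 nm from imaging, Draq5 for segmentation, positive fit relative to DMSO.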
# [17] = biological target: Peroxisome proliferator-activated receptor gamma (Homo sapiens) (UniProt P37231); test: OT_PPARg_PPARgSRC1_1440: Odyssey Thera (OT) 24-hour Protein-Complementation Assay for Peroxisome Proliferator-activated Receptor Gamma/ SRC-1 Co-activator (AID 2283388);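 also: nuclear to cytoplasmic ratio of reconstituted Venus YFP fluorescence in fixed imaged cells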
# Procedure, shortened: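 Cells carrying the PPARg/SRC-1 fragment-complementation reporter receive compound for 24 hours, are fixed and counterstained with Draq5, then imaged. Increased nuclear relative to cytoplasmic YFP fluorescence above DMSO baseline indicates binding activity.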
# [18] = read-out: Pselectin, SELP (gene 6403); test: BSK_4H_Pselectin: BioMAP Diversity Plus: 4H Assay for Pselectin Biomarker Activity (AID 2283026; active = hit-call score of the fitted dose curve at least 0.9, where 1 is the maximum; inactive = score below 0.9); conditions: primary human endothelial cells (HUVEC); actives raise or lower the signal
# Procedure, shortened: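 Primary human umbilical vein endothelial cells were exposed to test chemical for 24 h, then cell-surface P-selectin was quantified by ELISA. Activity was fitted bidirectionally against DMSO as negative control and baseline.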
# [19] = biological target: Retinoic acid receptor RXR-alpha (Homo sapiens) (UniProt P19793); test: OT_NURR1_NURR1RXRa_0480: Odyssey Thera (OT) 8-hour HEK293T Protein Complementation Assay for Nurr1/retinoid X receptor (RXR) (AID 2283385)
# Procedure, shortened: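 HEK293T cells expressing Nurr1 and RXRα fused to reporter fragments were dosed with compound for 8 hours. Complex formation was read as fluorescence intensity and analysed as gain of signal against DMSO as baseline.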
# [20] = CCTE_Harrill_HTTr_CellCount_MCF7: CCTE's Cell Proliferation Assessment for the High-Throughput Transcriptomics (HTTr) Platform, Harrill Lab (AID 2284012);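 also: cells exposed to compound for six hours; intended direction is loss of nuclei count meaning fewer cells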
# Procedure, shortened: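 MCF-7 cells were exposed for 6 h to an eight-point dilution series; Hoechst-labeled nuclei were counted by high content imaging. Curves were fitted bidirectionally against DMSO as negative control and baseline, with signal loss indicating reduced cell count.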
compound,measurement,setting,value
O=C1NC(=O)[C@@H]2CC=CC[C@H]12,outcome,[1],inactive
same,outcome,[2],inactive
O=C1CCCCCCCCCCCCCC1,outcome,[3],inactive
same,AC50,[4],26.5 µM (active)
CN1CCCC1,outcome,[3],inactive
same,outcome,[4],inactive
same,outcome,[5],inactive
same,outcome,[2],inactive
same,outcome,[6],inactive
same,outcome,[7],inactive
same,outcome,[8],inactive
C=CC(C)(CCC=C(C)C)OC(=O)c1ccccc1 (stereo unspecified),outcome,[2],inactive
CCOC(=O)CC(=O)OCC,outcome,[9],inactive
same,outcome,[2],inactive
same,outcome,[7],inactive
same,outcome,[8],inactive
same,outcome,[10],inactive
same,outcome,[11],inactive
O=C1NC(=O)C2CC=CCC12 (stereo unspecified),outcome,[12],inactive
same,outcome,[8],inactive
same,outcome,[13],inactive
same,outcome,[14],inactive
same,outcome,[10],inactive
same,outcome,[11],inactive
same,outcome,[15],inactive
CCCCOC(=O)COc1ccc(Cl)cc1Cl,outcome,[10],inactive
same,outcome,[16],inactive
same,outcome,[17],inactive
same,outcome,[11],inactive
same,outcome,[15],inactive
CCCCCCC1CCC(=O)O1 (stereo unspecified),outcome,[3],inactive
same,outcome,[4],inactive
same,outcome,[1],inactive
same,outcome,[12],inactive
same,outcome,[6],inactive
same,outcome,[7],inactive
same,outcome,[8],inactive
same,outcome,[14],inactive
same,outcome,[16],inactive
same,outcome,[17],inactive
same,outcome,[11],inactive
same,outcome,[15],inactive
CCOc1ccc2c(c1)C(C)CC(C)(C)N2 (stereo unspecified),outcome,[2],inactive
same,outcome,[12],inactive
same,outcome,[7],inactive
O=[N+]([O-])c1ccccc1C(F)(F)F,outcome,[3],inactive
same,outcome,[1],inactive
same,outcome,[9],inactive
same,outcome,[5],inactive
same,outcome,[7],inactive
same,outcome,[8],inactive
Sc1nc2ccccc2s1,outcome,[18],inactive
same,outcome,[13],inactive
same,outcome,[14],inactive
same,outcome,[19],inactive
same,outcome,[16],inactive
same,outcome,[17],inactive
same,outcome,[15],inactive
CCCCNC(N)=O,outcome,[1],inactive
same,outcome,[2],inactive
O=C(c1ccccc1)c1ccccc1O,outcome,[1],inactive
same,outcome,[5],inactive
same,AC50,[13],50 µM (active)
same,outcome,[14],inactive
same,outcome,[16],inactive
same,outcome,[17],inactive
same,outcome,[11],inactive
same,outcome,[15],inactive
CCC(C)=NO,outcome,[9],inactive
same,outcome,[6],inactive
same,outcome,[18],inactive
same,outcome,[13],inactive
same,outcome,[14],inactive
same,outcome,[19],inactive
same,outcome,[10],inactive
same,outcome,[11],inactive
same,AC50,[15],50 µM (active)
same,outcome,[20],inactive
C=CCOC(=O)C(=C)C,outcome,[1],inactive
same,outcome,[5],inactive
same,outcome,[8],inactive
CCCCC(CC)COC(=O)CS (stereo unspecified),outcome,[1],inactive
same,outcome,[5],inactive
same,AC50,[19],50 µM (active)
same,AC50,[10],16 µM (active)
CNC[C@H](O)[C@@H](O)[C@H](O)[C@H](O)CO,outcome,[2],inactive
CCCCCC1CCCC(=O)O1 (stereo unspecified),outcome,[1],inactive
same,outcome,[5],inactive
same,outcome,[2],inactive
same,outcome,[12],inactive
same,outcome,[6],inactive
same,outcome,[7],inactive
same,outcome,[8],inactive
COC(=O)CCSCCC(=O)OC,outcome,[5],inactive
same,outcome,[2],inactive
same,outcome,[8],inactive
Nc1nnc(-c2ccc([N+](=O)[O-])o2)o1,outcome,[3],inactive
same,outcome,[12],inactive
COc1c2occc2cc2ccc(=O)oc12,outcome,[2],inactive
CCC(C)C1N=C(C)C(C)S1 (stereo unspecified),outcome,[1],inactive
same,outcome,[5],inactive
CC(=O)c1nccs1,AC50,[3],4.94 µM (active)
same,AC50,[4],39.3 µM (active)
same,outcome,[9],inactive
same,outcome,[6],inactive
same,outcome,[7],inactive
